# KCNQ2 block: KCNQ2 (rat) channel inhibition. AID 2156. CHO-K1 KCNQ2, FluxOR thallium flux, 20 min; active compounds read low. O88943. actives 1.1% (n = 310,000). B-score at 10 µM;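 active means fluorescence ratio B-score at most minus 3 library SDs, with starting brightness B-score within 2 library SDs, cut at about -5.5 in these data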
# KCNQ2 pot: KCNQ2 (rat) channel potentiation; O88943; CHO-K1 KCNQ2, FluxOR thallium flux fluorescence; active compounds read high; B-score at 10 µM; actives 0.54% (n = 310,000);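 active means fluorescence ratio B-score at least 3 SD of library B-scores, with initial fluorescence B-score within 3 of them, cut at about 5.3 in these data; same plate scores as AID 2156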;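 further: B-score of peak minus minimum over baseline fluorescence ratio after K+ and Tl+ stimulus; positive B-score means potentiation of KCNQ2 with more thallium influx and brighter signal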
# Kir21 conf inh: confirmation of mouse Kir2.1 potassium channel inhibitors | shares compounds with KCNQ2 pot | Kir2.1-expressing cells, FluxOR thallium flux fluorescence; active compounds read low | Tl flux remaining, % of negative control (active compounds read low), % at 10 µM | actives 41% (n = 2,300);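 active means Primary-screen hit whose thallium flux fell at least 3 control SD below untreated wells in both duplicates, with normal baseline fluorescence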
# HEK293 Tl flux: counter-screen for Kir2.1 inhibitors: effect in parental HEK293 cells; shares compounds with KCNQ2 pot; FluxOR thallium flux fluorescence; 0% = unstimulated blank wells; FluxOR signal as % of negative control (100 = no effect), % at 10 µM; actives 19% (n = 2,300);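 active means dye signal at least 3 control SD above or below untreated wells in both duplicates, raw fluorescence within 3, either direction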;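 further: percent is based on the flux ratio of peak minus minimum fluorescence over baseline F0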
# CHO-K1 Tl ctr: parental CHO-K1 activity in KCNQ2 potentiator counter-screen; shares compounds with KCNQ2 pot; parental CHO-K1 cells, FluxOR thallium flux fluorescence; zero = vehicle mean+3SD, 100% = vehicle-minus-blank window; activity increase over 3SD of controls, % at 10 µM; actives 43% (n = 1,200);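 active means signal rise of at least 3 SD above the untreated control mean, in both duplicate wells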;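 further: counter screen of KCNQ2 potentiator hits so any rise reflects channel-independent effects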
# KCNQ1 sel pot: selectivity of KCNQ2 potentiators: effect on human KCNQ1; shares compounds with KCNQ2 pot; CHO KCNQ1 stable, FluxOR thallium flux fluorescence; beyond 3SD, as % of vehicle-control signal; activation over 3SD threshold, % at 10 µM; actives 28% (n = 1,200);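 active means fluorescence ratio rise of at least 3 SD of vehicle wells above their mean, in both replicate wells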
# Target sequence (P51787 whole entry, looked up): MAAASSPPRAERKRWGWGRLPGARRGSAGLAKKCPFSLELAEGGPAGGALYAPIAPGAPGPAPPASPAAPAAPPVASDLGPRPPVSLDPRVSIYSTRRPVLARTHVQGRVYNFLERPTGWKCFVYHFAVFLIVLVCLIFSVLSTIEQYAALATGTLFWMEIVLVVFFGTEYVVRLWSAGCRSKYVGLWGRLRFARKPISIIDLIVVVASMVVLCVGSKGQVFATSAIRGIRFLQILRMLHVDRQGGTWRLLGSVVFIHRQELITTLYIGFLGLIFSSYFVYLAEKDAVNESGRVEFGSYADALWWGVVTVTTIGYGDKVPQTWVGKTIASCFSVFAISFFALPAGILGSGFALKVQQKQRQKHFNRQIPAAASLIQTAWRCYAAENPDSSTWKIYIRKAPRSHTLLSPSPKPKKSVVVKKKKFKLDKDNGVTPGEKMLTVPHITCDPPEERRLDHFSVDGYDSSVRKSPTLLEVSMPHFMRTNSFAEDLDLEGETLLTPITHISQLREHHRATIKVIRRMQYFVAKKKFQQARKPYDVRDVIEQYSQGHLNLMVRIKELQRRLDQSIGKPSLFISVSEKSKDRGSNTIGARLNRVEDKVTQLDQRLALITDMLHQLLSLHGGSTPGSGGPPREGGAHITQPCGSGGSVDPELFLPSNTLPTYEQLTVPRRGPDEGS
# KCNQ2 pot conf: confirmation of rat KCNQ2 potassium channel potentiators. actives 68% (n = 1,200). shares compounds with KCNQ2 pot. potentiation, less the hit threshold, % at 10 µM. CHO-KCNQ2 cells, FluxOR thallium flux fluorescence. AID 2287;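 active means fluorescence ratio rising 3 SD or more over the vehicle control mean in both replicates, plus primary screen hit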;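 further: peak minus minimum thallium fluorescence divided by baseline after K/Tl stimulus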
# Kir21 spec: tests whether KCNQ2 potentiators also affect mouse Kir2.1; actives 2% (n = 1,200); AID 2345; activity over 3SD threshold, % at 10 µM; shares compounds with KCNQ2 pot; HEK293 Kir2.1, FluxOR thallium flux fluorescence;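 active means fluorescence ratio rise of at least 3 SD above the vehicle-control mean, seen in both replicates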
# KCNQ2 W236L MoA: potentiates the retigabine-insensitive rat KCNQ2 W236L mutant channel; shares compounds with KCNQ2 pot; CHO KCNQ2-W236L, automated patch clamp current; current increase over 3SD of negative controls (%), active compounds read high, % at 25 µM; actives 10% (n = 940);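 active means current increase at least 3 SD of the untreated controls above them in both duplicate recordings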
# A number is an active result; n = inactive; x = no result shown. Compounds with a hit are over-represented: about 1.6% of the library has one in this group of screens.
SMILES,KCNQ2 block,KCNQ2 pot,Kir21 conf inh,HEK293 Tl flux,others
Cc1nc(N2CCOCC2)c2cc(-c3ccccc3)sc2n1,n,x,x,x,
COCCNC(=O)Cn1nc(-c2ccc(Cl)cc2)c2ccccc2c1=O,n,x,x,x,
Cc1ccc(NC(=O)/C=C\C(=O)O)c([N+](=O)[O-])c1,n,x,x,x,
CC(C)Cc1ccc(/C(=N/O)C(=O)O)s1,n,7.1,n,n,CHO-K1 Tl ctr=23;KCNQ1 sel pot=n;KCNQ2 pot conf=27;Kir21 spec=n;KCNQ2 W236L MoA=n
Cc1ccc(C)c(N(C(=O)c2csnn2)C(C(=O)NC2CCCCC2)c2ccccn2)c1 (stereo not given),n,n,x,x,
CCOC(=O)c1sc(NC(=O)Cc2c(F)cccc2Cl)nc1C,n,x,x,x,
Cc1c(Br)cc(C(=O)OC2CCN(C)CC2)c(C)c1C,n,n,25%,n,
O=C(CSc1nc(O)cc(=O)n1-c1ccccc1)Nc1ccc2c3c(cccc13)CC2,n,n,x,x,
COC(=O)Nc1c(-c2ccccc2)nc2ccc(Cl)cn12,n,x,x,x,
CCN1CCN(CCNC(=O)c2ccc(CS(=O)c3ccc(Cl)cc3)o2)CC1 (stereo not given),n,n,x,x,
COc1ccc(Cl)c(NC(=O)C/C(C)=N/NC(=O)CCc2ccccc2)c1,n,n,x,x,
CC1CCCCC1NC(=O)C(Cc1ccccc1)NS(=O)(=O)c1cccs1 (stereo not given),n,x,x,x,
COc1ccc(OC)c(NC(=O)C2CC2c2ccccc2)c1 (stereo not given),n,18.6,n,72.0%,CHO-K1 Tl ctr=n;KCNQ1 sel pot=8.9;KCNQ2 pot conf=58.8;Kir21 spec=n;KCNQ2 W236L MoA=n
COc1cccc(C(C(=O)NCC2CCCO2)N(C(=O)Cn2nnc3ccccc32)c2ccc(NC(C)=O)cc2)c1OC (stereo not given),n,n,x,x,
S=c1nc[nH]c2c1sc1nc(N3CCOCC3)c3c(c12)CCCC3,n,12,n,270%,CHO-K1 Tl ctr=36;KCNQ1 sel pot=n;KCNQ2 pot conf=60;Kir21 spec=n;KCNQ2 W236L MoA=n
Cc1cc(C)n(C(=O)N(c2ccccc2)c2ccccc2)n1,n,x,x,x,
COC(=O)c1sccc1NC(=S)NCc1ccc(Cl)cc1,n,7.2,n,212%,CHO-K1 Tl ctr=2.7;KCNQ1 sel pot=n;KCNQ2 pot conf=38;Kir21 spec=n;KCNQ2 W236L MoA=n
COc1cccc(C(=O)NC(C)c2cccc3ccccc23)c1OC (stereo not given),n,x,x,x,
CCCCn1c(N)c(N(CCOC)C(=O)C2CCN(C(=O)c3ccc(F)cc3)CC2)c(=O)[nH]c1=O,n,x,x,x,
Cc1cc(Cl)ccc1OCCCC(=O)OCC(N)=O,n,x,x,x,
O=C(CN1C(=O)c2ccccc2C1=O)Nc1ccc(Cl)cn1,n,n,x,x,
COc1ccc(CNC(=O)C2=CCN(S(=O)(=O)c3ccc(C)cc3)CC2)cc1,n,x,x,x,
Nc1ccc(S(=O)(=O)Nc2nc3ccccc3o2)cc1,n,n,x,x,
O=C(Nn1cc(C(=O)Nc2ccccc2F)c2ccccc2c1=O)c1cnccn1,n,x,x,x,
Cc1cccnc1NC(=O)CNC(=O)COc1ccccc1,n,x,x,x,
SMILES,KCNQ2 block,KCNQ2 pot,Kir21 conf inh,HEK293 Tl flux,others
Cc1cc(C(C)(C)C)cc(C)c1Cn1c2[n+](c3ccc(C(F)(F)F)cc31)CCCCC2,n,x,46%,n,
Cc1ccc(C(=O)N2CCN(C34CC5CC(CC(C5)C3)C4)CC2)o1,n,x,x,x,
O=C(Cc1csc(-c2ccccc2)n1)NCc1ccc(F)cc1,n,x,x,x,
C/C(N)=C(/C#N)C(=O)CN1C(=O)NC(Cc2c[nH]c3ccccc23)C1=O (stereo not given),n,x,x,x,
CCCCn1c(-c2csc(CC)c2)n[nH]c1=S,n,n,x,x,
COCC1CCN(C(=O)C2CCC(=O)N(C3CCCCCC3)C2)CC1 (stereo not given),n,n,x,x,
O=C(NCC(c1ccco1)N1CCOCC1)c1cccc(Cl)c1 (stereo not given),n,n,x,x,
Cc1ccc(-c2c(C#N)c(N)nc3c2CCCCC3)o1,n,n,x,x,
Oc1c(Br)cc(Cl)cc1C=Nc1ccc(N2CCOCC2)cc1,n,11,n,n,CHO-K1 Tl ctr=n;KCNQ1 sel pot=0.5;KCNQ2 pot conf=7.7;Kir21 spec=n;KCNQ2 W236L MoA=n
O=C(NCc1cccc(OC(F)(F)F)c1)C1CCC(=O)N(Cc2cccc(F)c2)C1 (stereo not given),n,n,x,x,
CCCc1nc2cc3c(cc2[nH]1)n(C)c(=O)n3C,n,x,x,x,
Cc1ccc(NC(=O)C2CC2c2ccccc2)c([N+](=O)[O-])c1 (stereo not given),n,11,n,n,CHO-K1 Tl ctr=n;KCNQ1 sel pot=n;KCNQ2 pot conf=7.1;Kir21 spec=n;KCNQ2 W236L MoA=40%
COc1ccc(S(=O)(=O)NNC(=S)NCCc2ccccc2)c(OC)c1,n,x,x,x,
OCCN1CCN(CC(O)COc2ccc(Cl)cc2)CC1 (stereo not given),n,n,x,x,
CCS(=O)(=O)c1nn2c(N)c(/C=C3/C=CC(=O)C(OC)=C3)c(=O)nc2s1,n,x,x,x,
CCC(C)NC(=O)c1cc(-c2ccc3c(c2)OCO3)on1 (stereo not given),n,x,x,x,
Cc1nc(N2CCC(C)CC2)c2oc3ccccc3c2n1,n,x,x,x,
CN(CCCCOc1ccc(F)cc1)Cc1ccccc1,n,n,x,x,
O=C1C(C2=NC(c3ccccn3)C3C(=O)N(c4ccccc4)C(=O)C23)=C(O)c2ccccc21 (stereo not given),n,x,x,x,
COc1ccc(/C=N/NC(=O)c2nc(-c3ccccc3)cc(-c3ccccc3)n2)cc1OC,n,x,x,x,
Fc1ccc(-n2cc(-c3ccccc3)c3c(=S)nc[nH]c32)cc1,n,6.4,n,182%,CHO-K1 Tl ctr=n;KCNQ1 sel pot=n;KCNQ2 pot conf=7.9;Kir21 spec=n;KCNQ2 W236L MoA=n
CN(c1ccc(O)cc1)S(=O)(=O)c1ccc2ccccc2c1,n,n,50%,n,
COc1ccccc1NC(=O)CN(Cc1ccco1)C(=O)c1cccs1,n,x,x,x,
Cc1cc(C)c(NC(=O)CN2C(=O)CC(C)S(=O)(=O)c3ccccc32)c(C)c1 (stereo not given),n,x,x,x,
CCn1nnc2sc3c(c2c1=O)CCC(C)C3 (stereo not given),n,x,x,x,
COc1cccc(OCc2cc(C(=O)N3CCN(c4ccccc4OC)CC3)no2)c1,n,x,x,x,
c1nc2nc3c(c(N4CCOCC4)n2n1)CCCC3,n,17,n,n,
O=C(c1c[nH]c(C(=O)C(Cl)(Cl)Cl)c1)c1ccc(F)cc1Cl,n,6.6,n,n,CHO-K1 Tl ctr=n;KCNQ1 sel pot=n;KCNQ2 pot conf=4.6;Kir21 spec=n;KCNQ2 W236L MoA=n
COc1cc(/C=N/NC2=NS(=O)(=O)c3ccccc32)cc(OC)c1OC,n,n,x,x,
CC(C)CC(C)NC(=O)c1ccc(C(F)(F)F)cc1 (stereo not given),n,n,x,x,

# Screening results from PubChem.
